Results on 38 compounds are retold here after PubChem BioAssay (NCI).

This is part of a sample that, as a whole, favours compounds with a hit. Of some 83,000 tested, about 20% had one in any assay.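 How to read the values: 0–100, growth inhibition (40 = 60% inhibited); 0, no net growth; -100 to 0, cell death (-40 = 40% of starting cells died; -100 = all dead).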 Values without a mark were called inactive. The source made the active and inactive calls. Rule for the calls: active = growth percent below 10; inactive = the rest.

This test has as its system HL-60(TB) leukemia. Kind of test: NCI-60 one-dose screen, 48 h (100 = growth as untreated, 0 = no growth, -100 = all killed). As to conditions: 10 µM unless noted.

Take `COc1ccc(-c2cc(-c3cc(OC)c(OC)c(OC)c3)c(C#N)c(=O)n2CCCCC(=O)NO)cc1`: the growth was 44%.
The value for `O=C1NC(=S)NC(=O)C1=Cc1cn(Cc2cn(Cc3cccc4ccccc34)nn2)c2ccccc12` was 106%; that for `OCCCCc1nccc2c1[nH]c1ccccc12` was 73.7%.
The value for `CCCCCC/C=C1\CCC(CN2CCCC2)C1=O` (stereo not drawn) was 62.2%; that for `CCC(OC(=O)CC(C)C)c1ccccc1` (stereo not drawn) was 102%; that for `CCNC(=O)Oc1ccc(/C(=C(/C)Cc2ccc(OC)cc2)c2ccc(OCCN3CCCCCC3)cc2)cc1` was 38.1%.
Then `Cc1c(C(N)=O)sc2nc(C)n(/N=c3\scc(-c4ccccc4)n3Cc3ccccc3)c(=O)c12`, with -35.8% (active); and `Cc1nc(NC(=O)COc2ccc(/C=C3\Cc4ccc(Cl)cc4C3=O)cc2)sc1C`, with 86.5%; and `ClC1=C(Br)C(Br)(Br)C(=C(Br)Br)C1(Br)Br`, with 29.8%.
For the compound `O=C1CCC/C=C\C[C@H]2C=C(Cl)C(=O)/C2=C/C[C@H](CCCCC(F)(F)F)OC(=O)CCC/C=C\C[C@H]2C=C(Cl)C(=O)/C2=C/C[C@H](CCCCC(F)(F)F)O1`, the growth was -16.5% [7.5 µM] (active).
Turning to `COc1ccc(/C=C2\Oc3cc(OCCN4CCCC4)ccc3C2=O)c(OC)c1`, the growth was 75.6%.
Consider `Oc1ccc(Cc2ccc(O)c(C3CC(c4ccc(Cl)cc4)=NN3)c2)cc1C1CC(c2ccc(Cl)cc2)=NN1` (stereo not drawn), for which the growth was -23.6% (active).
Take `COc1cc(NCCCN=C(N)NC(N)=NC(C)C)c2ncccc2c1`: the growth was 85.7%.
The value for `CCOC(=O)C(O)C(O)(c1ccccc1)c1ccccc1` (stereo not drawn) was 91.1%; that for `CN1CCN(CCCN2c3ccccc3Sc3ccc(C(F)(F)F)cc32)CC1` was 83.8%; that for `CC(=O)OCC(=O)C1(O)C(C)CC2C3C=C(C)C4=Cc5c(cnn5-c5ccccc5)CC4(C)C3C(O)CC21C` (stereo not drawn) was 14.7%.
As for `COc1ccc(C(=O)c2cc(OC)c(C)c(OC)c2)cc1OC(=O)CCl`, the growth is -28.5% (active).
Then `O=[N+]([O-])c1ccccc1/C=N\NC(=S)N/N=C/c1ccccc1[N+](=O)[O-]`, with 9.57% (active); and `CC1=C(C(=O)OCC2CCN(C(=O)OC(C)(C)C)CC2)[C@H](c2cccc(C#N)c2)C2=C(CC(C)(C)CC2=O)N1`, with 27.5%; and `CC1=CCC(OC(=O)C(C)(C)CCC(O)(C(=O)OC2(C(C)C)CCC3(C)OC3C2)C(C)C)(C(C)C)CC1` (stereo not drawn), with -43.1% (active).
The value for `O=[N+]([O-])c1cccc(SSc2cccc([N+](=O)[O-])c2)c1` was 93.6%; that for `c1cnc2n[nH]c(Nc3ncnc4c3sc3ncccc34)c2c1` was 96.8%; that for `COc1cc(C2CC(c3cccc(Nc4ccncc4)c3)=Nc3c(N)ncnc3N2)cc(OC)c1OC` (stereo not drawn) was 83.7%.
The value for `O=CN(SSN(C=O)C1CCCCC1)C1CCCCC1` was 77.2%; that for `CCN1CCN(CCNc2nccc(-c3c(-c4cccc(OC)c4)nc4occn34)n2)S1(=O)=O` was 119%.
Consider `O=Nc1c(-c2cccc([N+](=O)[O-])c2)nc2ncccn12`, for which the growth was 0.307% (active).
Then `Cc1cc(C2=NNC(=O)Cc3cc4c(cc32)OCCO4)cc(C)c1N`, with 21.6%; and `CCCCCCC(C)c1ccccc1O` (stereo not drawn) (tested in a mixture with another compound), with 113%; and `CC1=C(O)C(=O)CC1`, with 112%.
Then `COC(=O)c1c(C(=O)OC)c2ccc3c4ncccc4ccc3n2c1C(=O)c1ccc(C)cc1`, with 91.8%; and `CCOC(=O)c1cc(C(=O)c2cc(OC)cc(OC)c2)n2ncccc12`, with -21.7% (active); and `CCOc1cc2ncc(C#N)c(Nc3ccc(OCc4ccccn4)c(Cl)c3)c2cc1NC(=O)/C=C/CN(C)C`, with 2.7% (active).
Then `O=C(COc1ccc(/C=C2\Oc3ccc4ccccc4c3C2=O)cc1)c1ccc(Cl)cc1`, with 86.5%; and `O=C1CCCN1C1CCN(Cc2cc3ccccc3[nH]c2=O)c2ccccc21` (stereo not drawn), with 95.6%.
On to `CCOC(=O)c1c(C)nc2ccccc2c1/C=C/c1ccccc1`, for which the growth is 81.8%.
For `Cc1nnc(-c2cc3c(ccc4ccccc43)oc2=O)c2cn(-c3ccc(Cl)cc3)nc12`, the growth is 84.4%.
For `O=C(Nc1ncc([N+](=O)[O-])s1)c1cccc([N+](=O)[O-])c1`, the growth is 2.45% (active).
Consider `Cc1ccc(S(=O)(=O)n2cc(C(=O)C(=O)N3CCOCC3)c3ccccc32)cc1`, for which the growth was 66.6%.
